Screening results from PubChem.
TDP-43 rescue = qHTS of TDP-43 Inhibitors: NCGC Sytravon Library Screen; 45,000 compounds, 0.45% hits; yeast TDP-43 toxicity rescue, BacTiter-Glo growth, 24 h; AID 1347073, 2019; Potency, µM (top dose mostly 46.1 µM), usual class: activators; active means well fitted activation curve with a large enough effect; further: nearly all actives have a fitted effect of over 55% in size
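TDP-43-expressing yeast, pregrown in raffinose, seeded at OD600 0.02 in galactose medium with compound for 24 hr at 30 deg C. Growth read by BacTiter-Glo luminescence, so rescue of toxicity appears as activation.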
Numbers stand for hits; - = inactive. Shown is part of a subset that was picked to be rich in hits.

SMILES | TDP-43 rescue
CC1(C(=O)O)CCCN(C(=O)C2(c3ccc(Cl)cc3)CCCC2)C1 (configuration not stated) | 14µM
COc1cc(OC)cc(C(=O)OCc2ccc([N+](=O)[O-])cc2)c1 | -
Cc1nc([N+](=O)[O-])c(C(=O)OCc2ccccc2)n1C | -
Cc1ccc(F)c(S(=O)(=O)NC(=O)C2(C)CCN2C(=O)Cc2ccccc2)c1 (configuration not stated) | -
CC(=O)c1cc2c(cc1NC(=O)C1CN(C(C)=O)c3ccccc3O1)OCO2 (configuration not stated) | -
COc1ccc(NC(=O)C2(C)Cc3c(-c4ccc(N(C)C)cc4)ccnc3O2)cn1 (configuration not stated) | -
Cc1ccccc1CNC(=O)C(C)n1nc(C)n2c(cc3occc32)c1=O (configuration not stated) | -
Cc1c(O)nc(SCC(=O)Nc2ccc(Cl)cc2Cl)n(-c2ccc(F)cc2)c1=O | -
COCCNC(=O)C1CCCN(C(=O)C2(c3ccc(Cl)cc3)CCCC2)CC1 (configuration not stated) | -
CC1CCN(CC(C)OC(=O)c2ccco2)CC1 (configuration not stated) | -
CCc1ccc(CN(Cc2ccco2)C(=O)c2cc(-c3ccc(C)c(F)c3)on2)cc1 | -
N#Cc1nc(-c2ccc(OCc3ccccc3)cc2)oc1NCc1ccco1 | -
COc1cc(Cl)ccc1OC1(C)CCN(Cc2ccc(SC)cc2)C1 (configuration not stated) | -
COc1cccc(C(NC(C)=O)c2nc(-c3cccc(F)c3)cs2)c1 (configuration not stated) | -
O=C(O)Cc1sc(Nc2ccc(Cl)cc2)nc1-c1cccs1 | -
Clc1c(-c2ccccc2)nc2ccccn12 | -
O=C(c1cccs1)c1cn(CCOc2ccc(F)cc2)c2ccccc12 | -
Cc1ccc(C)c(CN2C(=O)c3ccccc3S(=O)(=O)c3ccc(C(=O)N4CCN(c5ccccc5F)CC4)cc32)c1 | -
CC(=O)CSc1ncnc2scc(-c3ccc(F)cc3)c12 | -
CC(C)CCNC(=O)CN1C(=O)c2cccnc2Oc2ccccc21 | -
C=CCn1c(-c2ccccc2OC)n[nH]c1=S | -
c1ccc(-c2nc(-c3ccco3)n3ccccc23)cc1 | 13µM
Fc1ccc(-c2csc(N3CCOCC3)n2)cc1 | -
CC1Cc2ccccc2N1C(=O)COC(=O)c1c2c(nc3ccccc13)CCCCC2 (configuration not stated) | 14µM
C=CCn1c(-c2cc(-c3ccc(C)cc3)nc3ccccc23)n[nH]c1=S | 14µM
SMILES | TDP-43 rescue
COCCNC(=O)C1(C)CCN(C(=O)C2(c3ccc(Cl)cc3)CCCC2)C1 (configuration not stated) | -
CN(C(=O)c1cccc(COc2ccc(Cl)cc2Cl)c1)c1ccccc1 | -
CCc1c(C)nc2nncn2c1NCc1ccc(Cl)cc1 | -
CC(CN1CCOCC1)OC(=O)c1ccc(Br)cc1 (configuration not stated) | 15.8µM
COc1cc(C(=O)NCc2ccc(-c3nc4ccccc4s3)cc2)cc(OC)c1OC | -
Cc1cc(C)cc(NC(=S)NCC2CCN(C(C)c3ccccc3)C2)c1 (configuration not stated) | -
COc1ccc(CNC(=O)CN(C)S(=O)(=O)c2ccc3nc(C)sc3c2)cc1 | -
CCc1nnc(NC(=O)c2ccc(COc3ccccc3Cl)o2)s1 | -
O/N=C/c1ccc(OCc2ccccc2)c(Cl)c1 | 10µM
COc1ccccc1N1CCN(c2cnccn2)CC1 | -
CCCNC(=O)c1cc(C2CCCCN2C(=O)CCCc2ccccc2)on1 (configuration not stated) | -
CC(C)CNC(=O)c1cccc2c(-c3cccnc3)coc12 | -
Cc1cccc(Nc2c3c(nc4nncn24)CCC3)c1 | -
COc1cc(/C=N/NC(=O)CN2CCCCC2)ccc1OCc1ccccc1 | -
Cc1ccc(Nc2c3c(nc4nncn24)CCC3)cc1 | 13µM
CCN(CC)C(=O)c1ccc(COc2ccccc2Cl)o1 | -
Cc1cc(C(=O)N/N=C/c2sc(N3CCOCC3)nc2-c2ccccc2)c(C)o1 | -
CCCc1ccc(OCC(=O)Nc2sc3c(c2C(=O)OC)CCCCC3)cc1 | -
COc1cc(OC)cc(C(=O)N2CCC(N3CCN(c4ccccc4OC)CC3)CC2)c1 | -
COCCn1c(-c2ccc(Cl)cc2Cl)nc2c(c(=O)c3ccccc3n2C)c1=O | -
CCCS(=O)(=O)NC(=O)C1(C)CCCN(C(=O)c2ccc(C#N)cc2)C1 (configuration not stated) | -
CCC(=O)Nc1ccc2nc(SCc3ccccc3)sc2c1 | -
Fc1ccc(-n2c(-c3ccco3)nc3nc4ccccc4nc32)cc1 | -
Fc1ccc(-c2csc3ncnc(Cl)c23)cc1 | 14µM
CCOc1cc(-c2nc3ccccc3s2)ccc1O | 22µM
SMILES | TDP-43 rescue
CCc1ccccc1NC(=O)C1CCCN(c2nnc(-n3c(C)ccc3C)s2)C1 (configuration not stated) | -
CN(C)CCCNc1oc(/C=C/c2ccc(F)cc2)nc1C#N | -
Cc1cccc(NC(=S)NCCCN2CCOCC2)c1 | -
CC(=O)Nc1sc(NC(=O)c2ccco2)nc1-c1cccs1 | -
Cc1ccc2c(c1)N(CCCC(=O)NCc1cccc(F)c1)C(=O)CO2 | -
COC(=O)c1c(NC(=O)c2ccc(C(C)(C)C)cc2)sc2c1CCC(C)C2 (configuration not stated) | -
COc1ccc(-c2csc3ncnc(N4CCN(c5ccccc5OC)CC4)c23)cc1 | 14.1µM
CC(CN1CCOCC1)OC(=O)CCc1ccccc1 (configuration not stated) | -
CCCNC(=O)COC(=O)c1c2c(nc3ccccc13)CCC2 | -
Clc1cccc(COn2c(-c3ccc(Cl)cc3Cl)nc3ncccc32)c1 | 25µM
O=C(CNCc1ccccn1)Nc1cc(C(F)(F)F)ccc1N1CCOCC1 | -
CN(Cc1ccccc1)c1oc(-c2ccco2)nc1C#N | 14.1µM
COc1ccccc1N1CCN(c2c3c(nc4nncn24)CCC3)CC1 | -
CC1CN(c2oc(-c3ccco3)nc2C#N)CC(C)O1 (configuration not stated) | -
Cc1cc2nc(-c3ccc(NC(=O)c4ccccc4F)cc3)oc2cc1C | -
COc1ccc(N2CCC(CNC(=S)Nc3cccc(C)c3)C2)cc1 (configuration not stated) | 14µM
Cc1ccc(NC(=O)N2CCc3cc(S(=O)(=O)N4CCC(C)CC4)ccc32)cc1C | -
COC(=O)c1cc2oc3ccccc3c2n1Cc1c(C)cc(C)cc1C | -
O/N=C/c1ccc(OCc2ccccc2)c(Br)c1 | 11µM
Nc1ccc2oc(Cc3ccc(Cl)cc3)nc2c1 | -
COC(=O)c1sc(S(=O)(=O)N2CCN(c3ccccc3F)CC2)c(C(=O)OC)c1C | -
COc1ccccc1N1CCN(C(=O)c2ccc3[nH]c4c(c3c2)CCCC4)CC1 | 17.8µM
CCn1c(-c2cc(-c3ccc(C)cc3)nc3ccccc23)n[nH]c1=S | -
Cn1nnnc1N=N/C(=N/Nc1ccccc1)c1ccccc1 | 6.31µM
O=C(Nc1ccc(Cl)cn1)c1ccc(COc2ccccc2Br)o1 | 11µM
SMILES | TDP-43 rescue
COC(=O)c1cc2oc3ccccc3c2n1Cc1c(F)cccc1Cl | -
O=C(NCC1CCOCC1)c1cccc2c(-c3cccnc3)coc12 | -
COc1ccc(CNC(=O)c2cccc3c(-c4cccc(C(N)=O)c4)coc23)cc1OC | -
COc1cc(/C=N/NC(=O)CN2CCOCC2)ccc1OCc1ccccc1 | -
Cc1cccc(C(C)C)c1NC(=O)Cn1c(=O)oc2cc(S(=O)(=O)N3CCCC3)ccc21 | -
COc1ccc(C)cc1NC(=O)c1cc2c(s1)-c1ccccc1SC2 | -
